Screening results: PubChem BioAssay, National Center for Advancing Translational Sciences (NCATS)
Shiga inhibitor: inhibitors of Shiga toxin in Vero cells; Vero cells, Shiga toxin protein synthesis inhibition reporter; AID 2315; 9.2% of 290,000 active; inhibition, % at 38.7 µM; in the data active = inhibition mostly above about 28%, no sharp cut-off; inactive = mostly below about 43%; also: 0% is about no effect
Pf growth 96h: inhibits malaria parasite growth, 96 h; P. falciparum luciferase reporter growth, 96 h; Potency, µM (doses to about 28.7 µM), inactives show at the top dose activity change, negative = inhibition, usual class: inhibitors; 6.9% of 320,000 active; AID 504834; also: potency is read from the fitted curve at half-maximal effect; % is scaled to controls: 0 for no effect and ±100 for the full control effect
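P. falciparum expressing integrated firefly luciferase, in erythrocytes at 2% hematocrit, 0.05% parasitemia, incubated with compounds 96 h at 37 C, 5% CO2. Growth inhibition read as loss of luminescence; two-generation exposure targets delayed-death apicoplast inhibitors.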
Cycloheximide cs: affects cycloheximide protein synthesis inhibition readout, counter-screen; AID 2314; cell reporter, cycloheximide protein synthesis inhibition counterscreen; 12% of 300,000 active; max response, %; in the data active = max response mostly above about 13%, no sharp cut-off; inactive = mostly below about 14%; also: read at 38.3 µM for the half of the compounds with a filed dose; 0% is about no effect
Pf growth 48h: inhibits P. falciparum growth in the first generation, 48 h; P. falciparum luciferase growth in erythrocytes, 48 h; Potency, µM (titrated, usually from 28.7 µM), for inactives: at the top dose activity change, negative = inhibition, hits mostly inhibitors; 5.9% of 310,000 active; also: potency is read from the fitted curve at half-maximal effect; % is scaled to controls: 0 for no effect and ±100 for the full control effect
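Cell-based growth assay: transgenic P. falciparum expressing firefly luciferase, cultured in red cells within RPMI 1640 containing 0.5% w/v Albumax, 24 mM bicarbonate and gentamycin. A drop in luciferase activity indicates inhibition.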
Starred values were filed as active, the others as inactive. An excerpt weighted towards active compounds, which were near 21% of everything screened. Unless noted, calls follow the shape of the dose curve; as a rule, active = well fitted inhibition curve with a large enough effect; inconclusive = small, poorly fitted or top-dose-only effect, or another doubt; inactive = no such curve, though single readings can be large or run the other way.

For COc1ccc(C(=O)NC(=S)Nc2ccc(N3CCOCC3)cc2)cc1Cl the results were Shiga inhibitor -12.7, Pf growth 96h 76.8%, Cycloheximide cs -6.3 and Pf growth 48h -7.3%.
C=C1CCN(C(C(=O)O)C(C)C)S(=O)(=O)c2ccccc21 (stereo unspecified) was read as Shiga inhibitor -1.1 and Cycloheximide cs -7.2.
For CCOc1ccc2nc(N3CCCCCC3)sc2c1 the results were Shiga inhibitor 102.1*, Pf growth 96h inconclusive, Cycloheximide cs 57.2* and Pf growth 48h 210.8%.
Screening COc1ccccc1N1CCN(Cc2cnc3ccc(Cl)cn23)CC1 returned Shiga inhibitor -5.4, Pf growth 96h inconclusive, Cycloheximide cs 1.3 and Pf growth 48h 0.0%.
`O=C1CCCc2c1cc(C(=O)O)c(=O)n2-c1ccccc1` gave Shiga inhibitor -10.9, Pf growth 96h inconclusive, Cycloheximide cs -0.4 and Pf growth 48h 15.3%.
Screening O=S1(=O)[C@H]2C[C@@H]3C=C[C@@]2(CN1Cc1cccc(C(F)(F)F)c1)O3 returned Shiga inhibitor 13.9, Pf growth 96h 45.4%, Cycloheximide cs 12.3* and Pf growth 48h 22.5%.
CN(C(=O)Cc1ccccc1OC(=O)c1ccccc1)c1ccccc1I was read as Shiga inhibitor -6.8 and Cycloheximide cs -1.7.
Screening O=C(CCC(=O)N1CCN(c2ccccc2F)CC1)c1ccc(F)cc1 returned Shiga inhibitor 22.3, Pf growth 96h 24.1%, Cycloheximide cs 15.4* and Pf growth 48h 42.3%.
`CC(=O)c1cccc(S(=O)(=O)NCCC(=O)NC2CCCCCC2)c1` gave Pf growth 96h 14.3% and Pf growth 48h 29.3%.
CN(C)C=Nc1ccc2nn(-c3ccccc3)nc2c1 was read as Shiga inhibitor 92.7*, Pf growth 96h -19.3%, Cycloheximide cs 43.4* and Pf growth 48h 204.8%.
For CCOC(=O)CC(=O)N/N=C/c1c(N)n(C)c(=O)n(C)c1=O the results were Shiga inhibitor -16.4, Pf growth 96h inconclusive, Cycloheximide cs -1.9 and Pf growth 48h -14.4%.
For CC(=O)N1N=C(c2ccc(Cl)cc2)OC1c1ccc(C(C)C)cc1 (stereo unspecified) the results were Shiga inhibitor 109.9*, Pf growth 96h 9.6%, Cycloheximide cs 30.4* and Pf growth 48h 0.0%.
CCOC(=O)C1(CCc2ccccc2)CCN(C(=O)Cc2nonc2C)CC1 was read as Shiga inhibitor 62.6*, Pf growth 96h inconclusive, Cycloheximide cs 13.5* and Pf growth 48h -17.9%.
For COc1cccc(C(=O)N2CCn3c2nc2ccccc23)c1 the results were Shiga inhibitor 34.3, Pf growth 96h inconclusive, Cycloheximide cs 23.9* and Pf growth 48h 30.5%.
O=C(COc1ccc(Br)cc1Cl)c1ccc[nH]1 was read as Shiga inhibitor 68.6*, Pf growth 96h 192.8%, Cycloheximide cs 38.3* and Pf growth 48h 232.5%.
For COc1cccc(CC(=O)Nc2nc(-c3ccc(F)c(F)c3)cs2)c1 the results were Shiga inhibitor -2.1, Pf growth 96h 0.9%, Cycloheximide cs -2.3 and Pf growth 48h 5.9%.
For CCOC(=O)C1=C(C(F)(F)F)Nc2ncnn2C1c1cc(OC)ccc1OC (stereo unspecified) the results were Shiga inhibitor -6.7, Pf growth 96h -2.6%, Cycloheximide cs -2.9 and Pf growth 48h -4.5%.
Screening CCN1CCN(Cc2ccc(NC(=O)c3cc(NC(=O)c4cncc(-c5cccs5)c4)cc(OC)c3)cc2C(F)(F)F)CC1 returned Shiga inhibitor -18.9, Pf growth 96h inconclusive, Cycloheximide cs -10.7 and Pf growth 48h inconclusive.
COC(=O)c1[nH]c2ccc(C)cc2c1NC(=O)CN1CCN(c2ccc(F)cc2)CC1 was read as Shiga inhibitor -4.2, Pf growth 96h inconclusive, Cycloheximide cs -1.7 and Pf growth 48h inconclusive.
Screening CN(/N=C/c1cccnc1)c1cnc2ccccc2n1 returned Shiga inhibitor 64.4*, Pf growth 96h -7.9%, Cycloheximide cs 47.4* and Pf growth 48h 295.1%.
`CNC(=S)/N=C/NOCc1ccc(Cl)cc1Cl` gave Shiga inhibitor 9.1, Pf growth 96h 14.7µM*, Cycloheximide cs 0.5 and Pf growth 48h inconclusive.
`CC(C)Cc1nc2oc3c(NCc4cccnc4)ncnc3c2c2c1CCC2` gave Shiga inhibitor -18.6, Pf growth 96h inconclusive, Cycloheximide cs -2.4 and Pf growth 48h inconclusive.
`Cc1[nH]n(C(N)=S)c(=O)c1N=Nc1ccc2ccccc2c1` gave Shiga inhibitor 92.5*, Pf growth 96h 4.65µM*, Cycloheximide cs 45.5* and Pf growth 48h 28.1%.
`C=C1CC(C)OC(c2ccccc2OCC(O)CN2CCCCC2)C1` (stereo unspecified) gave Shiga inhibitor -0.1, Pf growth 96h 18.0%, Cycloheximide cs -3.8 and Pf growth 48h 14.7µM*.
For CCOC(=O)c1c(S(=O)(=O)NCc2ccco2)c(C)n(C)c1C the results were Shiga inhibitor 2.0, Pf growth 96h -6.5%, Cycloheximide cs 1.2 and Pf growth 48h 3.5%.
CC(=O)c1ccc(NC(=O)CS(=O)(=O)c2cn(CC(=O)N3CCOCC3)c3ccccc23)cc1 was read as Shiga inhibitor -8.7, Pf growth 96h inconclusive, Cycloheximide cs -0.4 and Pf growth 48h 26.7%.
Screening COc1ccc([C@H]2[C@H]3C=CC[C@@H](C)[C@@H]3C(=O)N2Cc2ccccc2)cc1Cl returned Shiga inhibitor -2.2, Pf growth 96h inconclusive, Cycloheximide cs -6.5 and Pf growth 48h inconclusive.
Screening Cc1cc(C)n2nc(Sc3ncccc3[N+](=O)[O-])nc2n1 returned Shiga inhibitor -8.3, Pf growth 96h -15.1%, Cycloheximide cs -1.7 and Pf growth 48h inconclusive.
For CCOC(=O)C1(CC2CC2)CCN(Cc2ccc(C(=O)OC)cc2)CC1 the results were Shiga inhibitor -8.7, Pf growth 96h -18.8%, Cycloheximide cs -1.0 and Pf growth 48h 9.28µM*.
For NC(=O)c1ccc(S(=O)(=O)N2CCSCC2)cc1 the results were Shiga inhibitor -7.1, Pf growth 96h 10.4µM*, Cycloheximide cs -0.7 and Pf growth 48h 4.8%.
Screening COc1ccccc1N1CCN(C(=O)/C=C/c2ccccc2)CC1 returned Shiga inhibitor 19.1, Pf growth 96h 108.0%, Cycloheximide cs 15.0 and Pf growth 48h inconclusive.
For Oc1ccccc1C=Nc1cccc2ccccc12 the results were Shiga inhibitor 1.3, Pf growth 96h inconclusive, Cycloheximide cs -3.0 and Pf growth 48h 26.3%.
For CC(=O)Nc1ccc(NC(=O)CCn2nnc3ccccc32)cc1 the results were Shiga inhibitor 16.5, Pf growth 96h -3.4%, Cycloheximide cs 10.1 and Pf growth 48h 9.28µM*.
CCN1CCN(Cc2ccc(NC(=O)c3ccc(C)c(NC(=O)C[C@@H]4NC(=O)[C@H](Cc5ccccc5)NC4=O)c3)cc2C(F)(F)F)CC1 was read as Shiga inhibitor 22.8, Pf growth 96h inconclusive, Cycloheximide cs -6.2 and Pf growth 48h inconclusive.
For CC(=O)NCCc1nc2cc(NC(=O)COc3cccc(C)c3)ccc2n1C the results were Shiga inhibitor 32.3, Pf growth 96h inconclusive, Cycloheximide cs 11.9 and Pf growth 48h 7.5%.
